# In the supplement of paper PMC9135407:
# Where “and” joins values, the source holds several entries; their conditions need not be identical. Identical values can stand only once. Counter-ions that a name gives are not always drawn. In all, about 5,800 compounds went through this assay and about 620 (11%) showed activity. The list comes from a sample in which actives are over-represented; it also holds similar structures and randomly drawn compounds. Values without a mark were called inactive.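 The calls were made as follows: active = score above a cut-off or among the top three wells of a plate; in these data no inactive exceeds 0.85.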
# Tested on: primary human hepatic stellate cells (donor 1)
# Assay: scaled lipid accumulation score (0 = DMSO-like, 1 = nortriptyline-like); higher = stronger HSC inactivation (lipid re-accumulation), active = hit call of the paper
# Conditions: 48 h
# [1] = library stock concentration: 10 mM
# [2] = library stock concentration: 1 mM
# [3] = library stock concentration: 3.33 mM
# [4] = library stock concentration: 80 uM
# [5] = library stock concentration: 400 uM
# [6] = library stock concentration: 2 mM
compound,measurement,setting,value
"Nc1ccc2c3c(cccc13)C(=O)NC2=O [4-Amino-1,8-naphthalimide] [listing 1 of 2 here]",scaled lipid accumulation score,[1],0.886 (active)
"Nc1ccc2c3c(cccc13)C(=O)NC2=O [4-Amino-1,8-naphthalimide] [listing 2 of 2 here]",scaled lipid accumulation score,library stock concentration: 23.6 mM,0.762
O=C1NC(=O)C(c2c[nH]c3ccccc23)=C1c1c[nH]c2ccccc12 [Bisindolylmaleimide IV],scaled lipid accumulation score,[2],≤ 0
same,scaled lipid accumulation score,[3],0.045
CC(C)C[C@H](NP(=O)(O)O[C@@H]1O[C@@H](C)[C@H](O)[C@@H](O)[C@H]1O)C(=O)N[C@@H](Cc1c[nH]c2ccccc12)C(=O)O [Phosphoramidon Disodium Salt],scaled lipid accumulation score,[3],≤ -0.009
same,scaled lipid accumulation score,[1],≤ 0
Cc1cc(CN2CCN(c3c(Br)cnc4[nH]c(-c5ccc(N6CCN(C)CC6)cc5)nc34)CC2)no1,scaled lipid accumulation score,[3],0.857 (active)
Cc1cc(CN2CCN(c3c(Br)cnc4nc(-c5ccc(N6CCN(C)CC6)cc5)[nH]c34)CC2)no1,scaled lipid accumulation score,[1],0.471
O=C(Nc1ccccc1)Nc1ccc(-c2ccc(C(=O)[C@@H]3CCC[C@H]3C(=O)O)cc2)cc1,scaled lipid accumulation score,[3],≤ 0
same,scaled lipid accumulation score,[1],≤ 0
O=C(Nc1ccc(I)cc1)NC1CCCCC1,scaled lipid accumulation score,[1],0.938 (active)
CC(=O)c1ccc(S(=O)(=O)NC(=O)NC2CCCCC2)cc1 [Acetohexamide],scaled lipid accumulation score,,≤ 0
same,scaled lipid accumulation score,library stock concentration: 6.2 mM,≤ 0
same,scaled lipid accumulation score,[1],0.116
CCCCCC/C=C\CCCCCCCC(=O)OCC [Palmitoleic Acid ethyl ester],scaled lipid accumulation score,[2],≤ 0
COc1ccc(CCn2nnnc2C2(c3ccc(C)cc3)CC2)cc1 [Mephetyl tetrazole],scaled lipid accumulation score,[1],≤ -0.07
COC(=O)C(C)c1ccc(C(=O)c2cccs2)cc1 (stereo unspecified) [Suprofen methyl ester],scaled lipid accumulation score,[1],≤ 0
Cc1scc2c1N(C(=O)CN1CCN(C)CC1)c1ccccc1NC2=O [Telenzepine dihydrochloride],scaled lipid accumulation score,,≤ 0
same,scaled lipid accumulation score,[1],0.052 and 0.027
COC(=O)c1ccc2c(c1)NC(=O)C2=C(Nc1ccc(N(C)C(=O)CN2CCN(C)CC2)cc1)c1ccccc1 [Nintedanib (BIBF 1120)],scaled lipid accumulation score,[3],1.2 (active)
same,scaled lipid accumulation score,[1],1.33 (active)
"COC(=O)c1ccc2c(c1)NC(=O)/C2=C(\Nc1ccc(N(C)C(=O)CN2CCN(C)CC2)cc1)c1ccccc1 [Intedanib (BIBF 1120, Vargatef) (10 mM)]",scaled lipid accumulation score,[1],1.51 (active)
CN1CCN(CC(=O)N2c3ccccc3C(=O)Nc3cccnc32)CC1 [Pirenzepine hydrochloride],scaled lipid accumulation score,library stock concentration: 4.7 mM,≤ 0
same,scaled lipid accumulation score,[1],≤ 0
Cc1scc2c1N(C(=O)CN1CCN(C)CC1)c1ccccc1NC2=O [Telenzepine hydrochloride],scaled lipid accumulation score,[1],0.084
COC(=O)c1ccc2c(C(=Nc3ccc(N(C)C(=O)CN4CCN(C)CC4)cc3)c3ccccc3)c(O)[nH]c2c1,scaled lipid accumulation score,[4],0.316
same,scaled lipid accumulation score,[5],0.522
same,scaled lipid accumulation score,[6],0.258
"COC(=O)c1ccc2c(c1)NC(=O)/C2=C(\Nc1ccc(N(C)C(=O)CN2CCN(C)CC2)cc1)c1ccccc1 [Intedanib  (BIBF 1120, Vargatef) (2 mM)]",scaled lipid accumulation score,[6],0.838
"COC(=O)c1ccc2c(c1)NC(=O)/C2=C(\Nc1ccc(N(C)C(=O)CN2CCN(C)CC2)cc1)c1ccccc1 [Intedanib (BIBF 1120, Vargatef) (0.4 mM)]",scaled lipid accumulation score,[5],0.323
COC(=O)c1ccc2c(c1)NC(=O)C2=C(Nc1ccc(N(C)C(=O)CN2CCN(C)CC2)cc1)c1ccccc1,scaled lipid accumulation score,[1],0.976 (active)
Cc1scc2c1N(C(=O)CN1CCN(C)CC1)c1ccccc1NC2=O [Telenzepine 2HCl],scaled lipid accumulation score,library stock concentration: 5.4 mM,0.006
CN1CCN(CC(=O)N2c3ccccc3C(=O)Nc3cccnc32)CC1 [Pirenzepine 2HCl],scaled lipid accumulation score,library stock concentration: 5.7 mM,≤ -0.006
CN1CCN(CC(=O)N2c3ccccc3C(=O)Nc3cccnc32)CC1 [Pirenzepine dihydrochloride],scaled lipid accumulation score,,≤ 0
same,scaled lipid accumulation score,[1],≤ 0
N=C(N)S/C=C\C(=O)O [ZAPA sulphate],scaled lipid accumulation score,[1],0.011
CC(O)C(=O)O.N (stereo unspecified),scaled lipid accumulation score,[1],≤ 0
CC(C)S(=O)(=O)Nc1ccc(F)c(C(=O)c2c[nH]c3ncc(-c4cccnc4)cc23)c1F,scaled lipid accumulation score,[4],≤ 0
same,scaled lipid accumulation score,[5],≤ 0
same,scaled lipid accumulation score,[6],≤ 0
same,scaled lipid accumulation score,[1],0.059
CC(C)(CCCCCCCCCCC(C)(C)CC(=O)O)CC(=O)O,scaled lipid accumulation score,[2],0.013
CCCCC/C=C\C/C=C\C/C=C\C/C=C\CCCC(=O)OCC [Arachidonic Acid ethyl ester],scaled lipid accumulation score,[2],≤ 0
CC(C)=CCC/C(C)=C/CC/C(C)=C/CSc1ccccc1C(N)=O [Farnesyl Thiosalicylic Acid Amide],scaled lipid accumulation score,[2],≤ 0
CCCCCCCCCCCCCCCC(=O)OC[C@H](COP(=O)([O-])OCC[N+](C)(C)C)OC(=O)CCCCCCCC(=O)/C=C/C(=O)O,scaled lipid accumulation score,[2],0.026
"Nc1nc2c(nc(Br)n2[C@@H]2O[C@@H]3COP(=O)(O)O[C@H]3[C@H]2O)c(=O)[nH]1 [8-Bromo-cGMP, sodium salt]",scaled lipid accumulation score,[1],0.026
CCCCC/C=C\C[C@@H](O)/C=C/C=C/C=C\[C@@H](O)CCCC(=O)O [Leukotriene B4],scaled lipid accumulation score,library stock concentration: 100 uM,≤ -0.021
NC(CCCP(=O)(O)O)C(=O)O (stereo unspecified),scaled lipid accumulation score,[1],0.024
NC(CCCP(=O)(O)O)C(=O)O (stereo not drawn) [D(-)-2-Amino-5-phosphonopentanoic acid],scaled lipid accumulation score,[1],0.148
CCCCCCCCc1ccc(CCC(N)(CO)CO)cc1,scaled lipid accumulation score,[2],0.527
CCCCCCCCc1ccc(-c2ccc(C(=O)O)cc2)cc1,scaled lipid accumulation score,[1],≤ 0 and 0.032
CCCCCCCCc1ccc(CCC(N)(CO)CO)cc1.Cl [Fingolimod (FTY720) HCl],scaled lipid accumulation score,[3],1.17 (active)
CCCCCCCCc1ccc(CCC(N)(CO)CO)cc1 [Fingolimod (FTY720) HCl],scaled lipid accumulation score,[1],0.376
CC1(C)CCC(C)(C)c2cc(C3(c4ccc(C(=O)O)cc4)OCCO3)ccc21,scaled lipid accumulation score,[1],≤ -0.001
COCCCC/C(=N\OCCN)c1ccc(C(F)(F)F)cc1 [Fluvoxamine maleate],scaled lipid accumulation score,,0.592
same,scaled lipid accumulation score,[3],0.347
same,scaled lipid accumulation score,[1],0.81 and 0.545
COCCCC/C(=N\OCCN)c1ccc(C(F)(F)F)cc1.O=C(O)/C=C\C(=O)O [Fluvoxamine maleate],scaled lipid accumulation score,[1],1.13 (active)
COCCCC/C(=N\OCCN)c1ccc(C(F)(F)F)cc1 [Fluvoxamine],scaled lipid accumulation score,[1],0.69
COCCCCCCCCCCCC(=O)O [12-Methoxydodecanoic acid],scaled lipid accumulation score,[2],≤ -0.021
CCCCC[C@H](O)/C=C/[C@@H]1[C@@H](C/C=C\CCCC(=O)O)[C@H](O)C[C@H]1O [Prostaglandin F2.beta. (tromethamine salt)],scaled lipid accumulation score,[2],≤ 0
CCCCC[C@H](O)/C=C/[C@@H]1[C@@H](C/C=C\CCCC(=O)O)[C@H](O)C[C@H]1O [Prostaglandin F2.beta.],scaled lipid accumulation score,[2],≤ 0
"CCCCC[C@H](O)/C=C/[C@@H]1[C@@H](C/C=C\CCCC(=O)O)[C@H](O)C[C@H]1O [9b,11a-Prostaglandin F2]",scaled lipid accumulation score,[2],≤ -0.021
CSc1ccc2c(c1)C(N1CCN(C)CC1)Cc1ccccc1S2 (stereo unspecified) [Methiothepin maleate],scaled lipid accumulation score,,0.829
CSc1ccc2c(c1)C(N1CCN(C)CC1)Cc1ccccc1S2 (stereo unspecified) [Methiothepin mesylate],scaled lipid accumulation score,[1],0.774
CSc1ccc2c(c1)C(N1CCN(C)CC1)Cc1ccccc1S2.O=C(O)/C=C\C(=O)O (stereo unspecified) [Methiothepin maleate],scaled lipid accumulation score,[1],1.41 (active)
CCCCCC(O)C=CC1C(O)CC(=O)C1CC=CCCCC(=O)O (stereo unspecified) [8-iso Prostaglandin E2],scaled lipid accumulation score,[2],≤ 0
CO[C@H]1C[C@H](O[C@H]2[C@H](C)O[C@@H](O[C@@H]3/C(C)=C/C[C@@H]4C[C@@H](C[C@]5(C=C[C@H](C)[C@@H](C6CCCCC6)O5)O4)OC(=O)[C@@H]4C=C(C)[C@@H](O)[C@H]5OC/C(=C\C=C\[C@@H]3C)[C@]54O)C[C@@H]2OC)O[C@@H](C)[C@@H]1O,scaled lipid accumulation score,[1],0.081
"CCCCC[C@H](O)CC[C@H]1[C@H](O)CC(=O)[C@@H]1CCCCCCC(=O)O [13,14-Dihydro-PGE1]",scaled lipid accumulation score,[2],≤ -0.021
Cc1cn(-c2cc(NC(=O)c3ccc(C)c(Nc4nccc(-c5cccnc5)n4)c3)cc(C(F)(F)F)c2)cn1 [Nilotinib (AMN-107)],scaled lipid accumulation score,[3],0.438
same,scaled lipid accumulation score,[1],0.668
Cc1cn(-c2cc(NC(=O)c3ccc(C)c(Nc4nccc(-c5cccnc5)n4)c3)cc(C(F)(F)F)c2)cn1,scaled lipid accumulation score,[4],≤ -0.009
same,scaled lipid accumulation score,[5],0.035
same,scaled lipid accumulation score,[6],≤ -0.009
same,scaled lipid accumulation score,[1],≤ -0.008
"Cc1cn(-c2cc(NC(=O)c3ccc(C)c(Nc4nccc(-c5cccnc5)n4)c3)cc(C(F)(F)F)c2)cn1 [Nilotinib (AMN107, Tasigna) (10 mM)]",scaled lipid accumulation score,[1],0.552
CNc1nccc(-c2cccnc2Oc2cc(C(=O)Nc3cccc(C(F)(F)F)c3)ccc2C)n1 [listing 1 of 2 here],scaled lipid accumulation score,[5],≤ -0.005
same,scaled lipid accumulation score,[6],≤ -0.005
CNc1nccc(-c2cccnc2Oc2cc(C(=O)Nc3cccc(C(F)(F)F)c3)ccc2C)n1 [listing 2 of 2 here],scaled lipid accumulation score,[1],1.13 (active)
"Cc1cn(-c2cc(NC(=O)c3ccc(C)c(Nc4nccc(-c5cccnc5)n4)c3)cc(C(F)(F)F)c2)cn1 [Nilotinib (AMN107, Tasigna) (2 mM)]",scaled lipid accumulation score,[6],≤ -0.005
"Cc1cn(-c2cc(NC(=O)c3ccc(C)c(Nc4nccc(-c5cccnc5)n4)c3)cc(C(F)(F)F)c2)cn1 [Nilotinib (AMN107, Tasigna) (0.4 mM)]",scaled lipid accumulation score,[5],0.053
